Screening data (PubChem BioAssay)
NIH3T3 tox = cytotoxic compounds in NIH 3T3 cells; Potency, µM (titrated, usually from 96.7 µM), for the others: at the top dose activity change, negative = cytotoxicity, usual class: inhibitors; NIH 3T3 viability, CellTiter-Glo ATP luminescence, 48-72 h; 94,000 tested, 4.3% active; also: nearly all actives have a fitted effect of over 55% in size
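Cells were seeded at 400 per well, treated with pin-transferred compound, and kept 48 or 72 hr at 37 °C before CellTiter-Glo addition and luminescence imaging of cellular ATP.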
HEK293 tox = HEK 293 cell cytotoxicity; 94,000 tested, 6.6% active; Potency, µM (series often up to 115 µM), for inactives: at the top dose activity change, negative = cytotoxicity, actives largely listed as inhibitors; AID 1345083; HEK 293 viability, ATP luminescence (CellTiter-Glo), 48-72 h; also: nearly all actives have a fitted effect of over 60% in size
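Viability of HEK 293 cells, plated at 250 cells/well, was judged by cellular ATP after compound treatment for 48 or 72 hr. Luminescence was imaged 10 min after CellTiter-Glo addition at room temperature.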
Luciferase inh = blocks purified firefly luciferase enzyme activity; AID 1347043; Potency, µM (series often up to 115 µM), hits mostly inhibitors; purified P. pyralis luciferase, luminescence, biochemical; 76,000 tested, 2.5% active; also: nearly all actives have a fitted effect of over 65% in size
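Purified 10nM P. pyralis luciferase with 10uM D-luciferin and 10uM ATP in 50mM Tris acetate pH 7.5, 10mM Mg acetate, 0.01% Tween-20, 0.05% BSA. qHTS titration; luminescence read by CCD imager.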
NPR1 antag = antagonists of human natriuretic peptide receptor Npr1; Potency, µM (series often up to 46.3 µM), inactives show top-dose activity change, negative = inhibition, usual class: inhibitors; HEK293 hNpr1 GloSensor cGMP, ANP-stimulated luminescence; 76,000 tested, 1.6% active; P16066; AID 1347048; calls by dose curve; also: nearly all actives have a fitted effect of over 60% in size
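HEK293 cells stably expressing human Npr1 and cGMP GloSensor pGS-40F, loaded 2 h with 2% GloSensor reagent, given compound 30 min at room temperature. Luminescence read before and 20 min after 0.1 nM hNppA.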
GPT2 inhibitor = inhibitors of human GPT2 alanine aminotransferase; 100,000 tested, 0.25% active; Recombinant GPT2, coupled pyruvate oxidase/HRP Amplex Red fluorescence; AID 1671188; Potency, µM (highest dose often 57.7 µM), inactives show top-dose activity change, negative = inhibition, hits mostly inhibitors; also: nearly all actives have a fitted effect of over 60% in size
Target sequence (Q8TD30 whole entry, looked up): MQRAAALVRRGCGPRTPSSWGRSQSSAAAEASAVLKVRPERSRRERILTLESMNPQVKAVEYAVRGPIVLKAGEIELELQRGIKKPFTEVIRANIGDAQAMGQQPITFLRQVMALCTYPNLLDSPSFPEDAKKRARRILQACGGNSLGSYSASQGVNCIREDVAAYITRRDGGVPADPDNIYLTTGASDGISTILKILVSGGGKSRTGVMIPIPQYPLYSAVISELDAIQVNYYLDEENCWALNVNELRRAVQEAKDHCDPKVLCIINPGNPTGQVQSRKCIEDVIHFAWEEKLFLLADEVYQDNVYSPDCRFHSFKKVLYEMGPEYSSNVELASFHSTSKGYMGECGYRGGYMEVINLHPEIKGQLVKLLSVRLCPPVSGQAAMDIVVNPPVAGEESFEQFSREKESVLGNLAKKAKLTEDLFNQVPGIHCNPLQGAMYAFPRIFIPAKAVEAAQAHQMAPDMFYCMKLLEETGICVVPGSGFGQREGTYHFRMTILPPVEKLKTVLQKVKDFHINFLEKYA
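Inhibition is scored from Amplex Red fluorescence generated when pyruvate oxidase and HRP act on pyruvate released by GPT2. Reactions contain 10ng/uL enzyme, 250uM a-KG and 2mM L-alanine and run 30 min at room temperature.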
The depositor's hits bear a star; i = inactive; ? = inconclusive; / = no result shown; [ ] = another dose, or the depositor's remark. Shown are actives, neighbours in structure and some others; about 10% of the full set was active somewhere. Unless noted, calls follow the shape of the dose curve; as a rule, active = well fitted curve in the direction sought with a large enough effect; inconclusive = small, poorly fitted or top-dose-only effect, or another doubt; inactive = no such curve, though single readings can be large; an effect the other way counts as inactive or inconclusive. % is scaled to controls: 0 for no effect and ±100 for the full control effect; potency is read from the fitted curve at half-maximal effect.

SMILES | NIH3T3 tox | HEK293 tox | Luciferase inh | NPR1 antag | GPT2 inhibitor
c1cnc2nc(-c3c[nH]c4ccccc34)[nH]c2c1 | ? | ? | 45µM* | -25%[70.6 µM] | -4%[88.5 µM]
COC(=O)N1CCN(c2nccc(Nc3ccc(OC)cc3)n2)CC1 | ? | ? | / | / | i
O=[S+]([O-])(NC1CCN(Cc2ccc(-c3ccsc3)cc2)C1)c1cccc(C(F)(F)F)c1 (configuration not stated) | 16µM* | 28µM* | / | / | i
Cc1ccccc1C(=O)N1CCC[C@@H]1C(=O)N1CCC(N2CCOC2=O)CC1 | i | i | / | / | i
COC[C@@H]1CN(Cc2cccc(C)c2)C[C@H]1C(=O)NC1CC1 | -8% | -17% | i | -2% | i
O=C(Nc1ccc2ncnc(N3CCCCC3)c2c1)c1ccsc1 | 25µM* | 40µM* | i | -20% | ?
COCC(=O)N[C@H]1C[C@H]2C(=O)NC[C@@H](CCC(=O)NCc3cccnc3)N2C1 | -6%[174 µM] | -21%[172 µM] | i | 2%[70.6 µM] | -9%[88.5 µM]
O=C(O)CCC(=O)N[C@H]1CCN2C(=O)c3cc(-c4ccc(Cl)cc4)ccc3NC(=O)[C@H]12 | -25%[174 µM] | 0%[172 µM] | ? | -3%[70.6 µM] | 3%[88.5 µM]
O=C(CNC(=O)c1ccc(-c2cnc3ccccc3c2)cc1)NC1CCCCCC1 | ? | ? | / | / | i
Cc1cccc(C(=O)N2CCN(c3cc(C(F)(F)F)nc(C)n3)CC2)c1 | ? | ? | i | -1% | i
Cc1cccc(-c2nc(CN3CCC(C(=O)NCCc4noc(-c5ccncc5)n4)CC3)c(C)o2)c1 | -22% | -22% | / | / | 0%
O[C@@H]1C[C@@H](c2nc(-c3ccc4c(c3)OCO4)no2)N(CC2CC2)C1 | -27%[174 µM] | ? | 22µM* | -13%[70.6 µM] | i
CCN1C(=O)C2(CCN(S(=O)(=O)c3ccc(Cl)cc3C)CC2)c2ccccc21 | ? | 10µM* | i | -19% | -12%
CCNC(=O)N[C@@H]1C=C[C@@H](c2c(C)nn(-c3ccc(OC)cc3)c2C)C1 | 50µM* | ? | ? | 10µM* | 1%[88.5 µM]
COc1ccc(NC(=O)Nc2cccc(-c3ccc(N4CCC(C)CC4)nn3)c2)cc1OC | ? | ? | 0.1µM* | 3.2µM* | i
Cc1nonc1C1CCCN1c1ccc(-c2nc(COc3ccccc3)no2)cn1 (configuration not stated) | ? | ? | i | -16% | 5%
Cc1cc(C)cc(Nc2nc(C)cc(=O)n2CC(=O)Nc2ccc(Br)cc2)c1 | ? | ? | i | ? | ?
CS(=O)(=O)N1CCC(N2CC(OCC3CC3)C23CCCCC3)CC1 (configuration not stated) | -11% | -24% | i | -1% | -13%
O=C(NC1CC1)c1nc2sccn2c1-c1cccnc1 | -6%[138 µM] | -3%[172 µM] | / | / | -7%[88.5 µM]
CCCCn1c(=O)[nH]c2cccnc21 | -12%[174 µM] | 1%[230 µM] | i | 13%[70.6 µM] | ?
Cc1noc(C)c1-c1cc(-c2ccccc2O)cn2cncc12 | 25µM* | 50µM* | i | -20%[70.6 µM] | -2%[88.5 µM]
COc1ccc(-c2cc(C[C@@H]3CC[C@H](O)[C@@H](CNC(=O)NCc4ccccc4)O3)no2)cc1 | ? | ? | i | -18% | -4%
O=C(Cc1ccccc1)N1CCC2(Cc3ccccc3NC2=O)C1 (configuration not stated) | -24%[138 µM] | 100µM* | i | -5%[70.6 µM] | i
Cc1ccc(Nc2ccnc(N3CCCC(C(=O)NCc4ccc5c(c4)OCO5)C3)n2)cc1 (configuration not stated) | 13µM* | 7.9µM* | / | / | i
